Hit rate of the full screen: of about 190,000 compounds, about 1,300 (0.68%) were called active. The list comes from a sample in which actives are over-represented; it also holds similar structures and randomly drawn compounds. A number with no mark means an inactive call. No stated cut-off is given here; in the data, active means inhibition above about 50%; inactive means the rest.

Mannose-6-phosphate isomerase (Homo sapiens), sequence (P34949 whole entry, looked up): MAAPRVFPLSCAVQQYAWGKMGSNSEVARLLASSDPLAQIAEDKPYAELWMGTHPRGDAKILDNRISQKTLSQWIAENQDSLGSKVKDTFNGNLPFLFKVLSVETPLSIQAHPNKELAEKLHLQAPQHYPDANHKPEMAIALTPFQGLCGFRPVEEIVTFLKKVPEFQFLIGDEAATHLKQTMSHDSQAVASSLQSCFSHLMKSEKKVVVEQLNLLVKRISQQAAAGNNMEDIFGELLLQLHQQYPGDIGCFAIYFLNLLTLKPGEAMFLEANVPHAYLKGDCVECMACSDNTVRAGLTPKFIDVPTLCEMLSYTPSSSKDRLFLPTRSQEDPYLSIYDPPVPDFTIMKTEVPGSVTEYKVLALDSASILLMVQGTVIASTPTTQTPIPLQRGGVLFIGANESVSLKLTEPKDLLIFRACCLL

The assay has as its target Mannose-6-phosphate isomerase (Homo sapiens) (UniProt P34949). The experiment in a line: human PMI inhibitors, high substrate, primary screen, biochemical, fluorescence intensity, high mannose 6-phosphate (AID 1220). To be noted: recombinant PMI enzyme, coupled fluorescence intensity; at 20 µM; active compounds read high.
For orientation: inhibition means the drop in the measured response relative to a control, in per cent. For `O[C@H]1C2CCC1C(N1CCCCC1)CC2` (some centres not stated), the inhibition is 5.7%. For the molecule `O=C1C2CCN(CC2)C1Cc1ccc(OCc2ccccc2)cc1` (configuration not stated), the inhibition is 1.5%. With `CC1CN(c2cc([N+](=O)[O-])ccc2Cl)CC(C)N1` (configuration not stated), the inhibition is -1.6%. With `O=[N+]([O-])c1ccc(C2C3C(c4ccccc4)=NC4(CCCC4)N32)cc1` (configuration not stated) the figure was 9.1%; with `CN1C[C@H](CO)C=C2c3cccc4[nH]cc(c34)C[C@H]21`, 65.5% (active); with `O=[N+]([O-])c1ccc(N2CCCC2)c2ncccc12`, 22.1%. Then `CNC(=O)Oc1cccc(-c2cn3cc(Cl)ccc3n2)c1`, with 3%; and `C=CCn1c(O)c(C(C)=Nc2cc(OC)ccc2OC)c(=O)[nH]c1=O`, with 13%; and `COc1ccc(CCn2c(O)c(C=NCc3ccc4c(c3)OCO4)c(=O)[nH]c2=O)cc1OC`, with 8.6%. With `CCC(C)OC(=O)c1c(N)n(Cc2cccs2)c2nc3ccccc3nc12` (configuration not stated) the figure was 8.2%.

As for `COc1cc2c(cc1OC)-c1c(OC)c(OC)cc3c1[C@H](C2)N(C)CC3`, the inhibition is -16.2%.

`CCCNC(=O)c1c(N)n(Cc2ccc3c(c2)OCO3)c2nc3ccccc3nc12`: the inhibition is 27.5%.

As for `C=CCn1c(O)c(C=Nc2ccc(N(CC)CC)cc2)c(=O)[nH]c1=O`, the inhibition was 4%.

In the case of `CCC(=Nc1ccc(OC)cc1OC)c1c(O)[nH]c(=O)[nH]c1=O`, the inhibition is 30.1%. With `CN1CCN(c2ccc(S(=O)(=O)C(F)(F)F)cc2[N+](=O)[O-])CC1`, the inhibition is -6.1%. With `CCN(CC)c1ccc(N=Cc2c(O)n(CCC3=CCCCC3)c(=O)[nH]c2=O)cc1` the figure was 58.1% (active).

On to `O=[N+]([O-])c1ccc(N2CCNCC2)cc1N1CCCCC1`, for which the inhibition is 9.9%.

For `O=C(N/N=C/c1c(O)n(CCc2ccc(F)cc2)c(=O)[nH]c1=O)c1ccncc1`, the inhibition is 53% (active). For the molecule `CCN1CCN(c2cc(N3CCCC3)c([N+](=O)[O-])cc2F)CC1`, the inhibition is 25.4%. `COc1ccc2ccc(O)c(CN3CC=C(c4ccccc4)CC3)c2c1`: the inhibition is 57.7% (active). On to `CN1CCN(c2c(C#N)c(C(F)(F)F)nn2C)CC1`, for which the inhibition is -13.8%. Then `CCOc1cc(C2C(C#N)=C(N)Oc3c2c(=O)oc2ccccc32)ccc1OC(=O)c1cccs1` (configuration not stated), with 2.8%; and `Cc1ccnc(-n2c(-c3ccco3)nc3ccccc3c2=O)c1`, with 16.7%. Consider `CCN(CC)C(=O)c1ccc(N2C(=O)C3CC=C(Cl)CC3C2=O)cc1` (configuration not stated), for which the inhibition was -1.5%. Then `CCOC(=O)C1=C(C)OC(N)=C(C#N)C12C(=O)Nc1ccc(C)cc12` (configuration not stated), with -2.3%. Then `CCC(C)NC(=O)c1c(N)n(Cc2ccc3c(c2)OCO3)c2nc3ccccc3nc12` (configuration not stated), with 61.1% (active); and `O=[N+]([O-])[N-][n+]1cnn(Cc2ccccc2)c1`, with -10.9%; and `O=C1NC(=O)N(Cc2ccccc2)C(=O)/C1=C/N1CCCc2ccccc21`, with 6%. Then `CCCCn1c(O)c(C(CC)=NCCN2CCOCC2)c(=O)[nH]c1=O`, with -61.4%; and `CN1C(=O)N(C)C(=O)C2(Sc3ccccc3C2=O)C1=O`, with -1.5%. In the case of `O=C(CCl)NCC1CCCO1` (configuration not stated), the inhibition was 0.5%. Then `CN1CCN(c2ccc([N+](=O)[O-])c3cccnc23)CC1`, with 63.5% (active); and `CNc1cc(N2CCN(C)CC2)ccc1[N+](=O)[O-]`, with 28.3%; and `COc1ccc2c(CN3CC=C(c4ccccc4)CC3)cc(=O)oc2c1`, with 14.2%. Then `O=C1CCCN1c1ccc(S(=O)(=O)O)cc1` (tested in a mixture with another compound), with -11.1%; and `CC(C)CCn1c(N)c(C(=O)NCc2cccs2)c2nc3ccccc3nc21`, with 59.5% (active); and `CC(=O)NC1CC2CCCC(C1)N2` (configuration not stated), with -5.2%. Then `CN1CCN(c2ccc(S(C)(=O)=O)cc2[N+](=O)[O-])CC1`, with -13.1%. With `C(#CCN1CCOCC1)COC/C=C/c1ccccc1`, the inhibition was -8.9%. As for `COc1cc2c(cc1OC)-c1c(OC)c(OC)cc3c1C(C2)N(C)CC3` (configuration not stated), the inhibition is 39.3%. In the case of `O=C(NC(=O)N1CCC2(CC1)OCCO2)c1ccc(Cl)cc1`, the inhibition was 11.1%.

For `CC(=O)OC1(c2ccccc2)CCN(C)C(C)C1C` (configuration not stated), the inhibition was -7.2%.

Take `CCC(C)NC(=O)CN1C(=O)CN=C(c2ccccc2)c2ccccc21` (configuration not stated): the inhibition was -11.3%. Take `O=C(CSc1ccccc1)N1CCC2(CC1)OCCO2`: the inhibition is 14.1%. On to `COCCCn1c(N)c(C(=O)Nc2sc3c(c2C(=O)OC)CCCC3)c2nc3ccccc3nc21`, for which the inhibition was 24.1%. With `COC(=O)c1c(N)n(Cc2ccc(OC)cc2)c2nc3ccccc3nc12` the figure was 0.2%. Then `CN1C(=O)C(Cc2cccc3ccccc23)C(=O)N(C)C1=O`, with -9.1%.
